The values that follow come from PubChem BioAssay (Tox21).

Each structure is given as a SMILES string. Values joined by “and” are separate entries in the source; they are usually repeats but may differ in a detail not shown here. Equal entries are not always repeated. Results filed as inconclusive are left out. Values without a mark were called inactive. Active and inactive are the calls of the source. Unless noted, the call rests on the fitted dose curve; in most records, active means well fitted curve in the direction sought with a large enough effect in the repeat runs; inconclusive means weak or mixed curves; inactive means no such curve, though single readings can be large; an effect the other way counts as inactive or inconclusive.

A short description of assay [1]: qHTS assay to identify small molecule agonists of the peroxisome proliferator-activated receptor delta (PPARd) signaling pathway - cell viability counter screen (AID 743211). Further: nearly all actives have a fitted effect of over 55% in size. Further: potency means the concentration at half of the fitted maximal effect. Summed up:
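Read-out: CellTiter-Glo luminescence, 30 min RT, measured in the same wells as the beta-lactamase reporter. Cells: GeneBLAzer PPAR delta UAS-bla HEK293H, 3000 cells/well, compound exposure 17 h at 37C.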

A short description of assay [2]: qHTS assay to identify small molecule antagonists of the peroxisome proliferator-activated receptor delta (PPARd) signaling pathway - cell viability counter screen (AID 743213). Further: nearly all actives have a fitted effect of over 50% in size. Further: potency means the concentration at half of the fitted maximal effect. The method, boiled down: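 Luminescence from CellTiter-Glo, added after the bla read and incubated 30 min at room temperature, gives viability of HEK293H PPARd-bla cells exposed to compounds for 17 h at 37 C with 300 nM L165041.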
In general terms: qHTS replaces the single test concentration by a dilution series.

Assay [3] has as its target Peroxisome proliferator-activated receptor delta (Homo sapiens) (UniProt Q03181). Nature of the assay: qHTS assay to identify small molecule antagonists of the peroxisome proliferator-activated receptor delta (PPARd) signaling pathway (AID 743215; active means well fitted inhibition curve with a large enough effect in the signal ratio in the repeat runs, not every such curve was filed as active; the % refers to the signal ratio;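 further: cells stimulated with agonist L165041 at 300 nM final during compound exposure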; further: potency means the concentration at half of the fitted maximal effect). Summed up: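 Antagonist-mode beta-lactamase reporter screen: HEK293H cells with UAS-bla under PPARd control, stimulated by 300 nM L165041 (final) alongside test compound for 17 h at 37 C, then FRET fluorescence after 2 h substrate incubation.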

The target in assay [4] is Bile acid receptor (Homo sapiens) (UniProt Q96RI1). Nature of the assay: qHTS assay to identify small molecule antagonists of the farnesoid-X-receptor (FXR) signaling pathway (AID 743217; active means well fitted inhibition curve with a large enough effect in the signal ratio in the repeat runs, not every such curve was filed as active; the % refers to the signal ratio; further: potency means the concentration at half of the fitted maximal effect). The method, boiled down:
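Beta-lactamase reporter under UAS control in HEK 293T cells; compound exposure 16 h at 37 °C in the presence of chenodeoxycholic acid (50 uM final); signal from B/G FRET substrate after 2 h at room temperature.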

For assay [5] the target is unchanged. Nature of the assay: qHTS assay to identify small molecule agonists of the farnesoid-X-receptor (FXR) signaling pathway (AID 743220; active means well fitted activation curve with a large enough effect in the signal ratio in the repeat runs, not every such curve was filed as active; the % refers to the signal ratio). Summed up:
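Beta-lactamase reporter under UAS control in GeneBLAzer FXR HEK 293T cells (5000/well) measured with LiveBLAzer FRET substrate after 2 h at room temperature. Compound exposure lasted 16 h at 37C.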

Assay [6] can be described thus: qHTS assay to identify small molecule antagonists of the farnesoid-X-receptor (FXR) signaling pathway - cell viability counter screen (AID 743221; active means well fitted cell-killing curve with a large enough effect in the repeat runs, not every such curve was filed as active; further: nearly all actives have a fitted effect of over 50% in size; further: potency means the concentration at half of the fitted maximal effect). Summed up: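 HEK 293T FXR-bla cells, 5 h pre-incubation; compound + CDCA 50 uM final, 16 h, 37 C; beta-lactamase FRET read first, then CellTiter-Glo luminescence, 30 min RT.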
For assay [7], the target named is Vitamin D3 receptor (Homo sapiens) (UniProt P11473). The experiment in a line: qHTS assay to identify small molecule agonists of the vitamin D receptor (VDR) signaling pathway (AID 743222; calls by dose curve). Summed up:
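Agonist activity measured in VDR-bla reporter cells. Exposure 16 h, 37C, 5% CO2; detection by B/G FRET substrate, 2 h RT.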

Assay [8] has the same target. Nature of the assay: qHTS assay to identify small molecule antagonists of the vitamin D receptor (VDR) signaling pathway (AID 743223; active means well fitted inhibition curve with a large enough effect in the signal ratio in the repeat runs, not every such curve was filed as active; the % refers to the signal ratio; further: potency means the concentration at half of the fitted maximal effect). Summed up:
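Beta-lactamase reporter read-out: FRET substrate fluorescence after 2 h at room temperature, following 16 h exposure of VDR-bla cells to test compound plus 3 nM (final) 1alpha,25-dihydroxyvitamin D3 agonist at 37C.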

Assay [9] in a line: qHTS assay to identify small molecule agonists of the farnesoid-X-receptor (FXR) signaling pathway - cell viability counter screen (AID 743218). Further: nearly all actives have a fitted effect of over 45% in size. Further: potency means the concentration at half of the fitted maximal effect. The method, boiled down:
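In GeneBLAzer FXR-UAS-bla HEK 293T cells, compounds act for 16 h at 37 C. Cell viability is then scored in the reporter wells by CellTiter-Glo, 30 min at RT, luminescence.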

Vitamin D3 receptor (Homo sapiens), sequence (P11473 whole entry, looked up): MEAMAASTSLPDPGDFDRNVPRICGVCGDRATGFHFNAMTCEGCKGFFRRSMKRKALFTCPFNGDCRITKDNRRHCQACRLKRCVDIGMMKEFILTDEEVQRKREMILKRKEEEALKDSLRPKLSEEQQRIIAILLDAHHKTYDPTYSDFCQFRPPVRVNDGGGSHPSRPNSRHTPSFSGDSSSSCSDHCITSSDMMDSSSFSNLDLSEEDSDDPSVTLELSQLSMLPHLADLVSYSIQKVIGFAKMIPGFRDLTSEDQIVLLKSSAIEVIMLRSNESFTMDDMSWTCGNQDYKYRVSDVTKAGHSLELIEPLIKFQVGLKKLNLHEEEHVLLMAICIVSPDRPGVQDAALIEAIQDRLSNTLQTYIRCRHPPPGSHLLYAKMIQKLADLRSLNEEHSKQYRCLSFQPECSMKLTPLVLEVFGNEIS
Peroxisome proliferator-activated receptor delta (Homo sapiens), sequence (Q03181 whole entry, looked up): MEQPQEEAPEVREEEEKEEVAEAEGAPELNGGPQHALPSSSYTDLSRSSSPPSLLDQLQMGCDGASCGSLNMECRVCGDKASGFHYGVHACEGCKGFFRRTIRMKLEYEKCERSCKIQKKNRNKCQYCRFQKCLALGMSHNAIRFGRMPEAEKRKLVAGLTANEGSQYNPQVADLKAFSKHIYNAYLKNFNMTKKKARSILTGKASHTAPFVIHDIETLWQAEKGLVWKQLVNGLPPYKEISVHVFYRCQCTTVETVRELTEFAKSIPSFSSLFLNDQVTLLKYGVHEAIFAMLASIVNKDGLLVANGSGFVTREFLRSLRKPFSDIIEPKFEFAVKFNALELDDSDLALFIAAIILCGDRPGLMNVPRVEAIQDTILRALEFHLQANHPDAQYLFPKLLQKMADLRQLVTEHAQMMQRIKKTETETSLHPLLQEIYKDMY
Bile acid receptor (Homo sapiens), sequence (Q96RI1 whole entry, looked up): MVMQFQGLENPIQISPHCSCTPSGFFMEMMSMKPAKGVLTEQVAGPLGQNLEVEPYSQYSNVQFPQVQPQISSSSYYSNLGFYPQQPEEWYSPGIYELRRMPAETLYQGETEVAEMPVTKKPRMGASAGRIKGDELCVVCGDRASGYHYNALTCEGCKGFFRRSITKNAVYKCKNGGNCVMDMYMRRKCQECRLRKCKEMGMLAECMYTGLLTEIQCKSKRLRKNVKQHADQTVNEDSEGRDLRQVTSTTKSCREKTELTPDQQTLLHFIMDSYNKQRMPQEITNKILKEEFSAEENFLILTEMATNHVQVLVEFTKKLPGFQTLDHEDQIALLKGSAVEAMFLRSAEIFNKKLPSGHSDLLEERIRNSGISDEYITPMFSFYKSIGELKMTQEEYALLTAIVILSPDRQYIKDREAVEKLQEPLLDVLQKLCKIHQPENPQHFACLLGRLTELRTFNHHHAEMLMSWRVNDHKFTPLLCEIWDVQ

For `CCCCCC/C=C\CCCCCCCC(=O)O`, the Potency entry in assay [1], in assay [2], in assay [3], in assay [4], in [5] and in assay [6] was “inactive” throughout. The Potency entry in assay [7] and in assay [8] was “inactive” each time.
Regarding `CCN(CC)C(=O)c1cc(S(=O)(=O)Cc2ccccc2)c(N2CCC(c3ccccc3)CC2)cc1N(CC)CCN(C)C`, the Potency in [1] was 21.6 µM (active); in assay [2] it was 6.84 µM (active); in [3] it was 17.2 µM (active). Also, the Potency result in [4], in assay [5] and in [7] was “inactive” throughout.
As to `CC(=O)OCC=C(C)C`, the Potency result in [1], in [2], in assay [3], in [6], in [7] and in [8] was “inactive” throughout.
With `Nc1cc(Cl)c(O)c(Cl)c1`, the Potency result in assay [1], in assay [2] and in assay [9] was “inactive” in each case.
`[Cu+]`: the Potency result in [1], in [2], in assay [3], in assay [9] and in [6] was “inactive” in each case.
Regarding `c1ccc(SSc2ccccc2)cc1`, the Potency result in assay [1], in assay [2], in assay [3], in [6] and in assay [7] was “inactive” in each case.
Regarding `OC[C@H]1O[C@H](O[C@H]2O[C@H](CO)[C@@H](O)[C@H](O)[C@H]2O)[C@H](O)[C@@H](O)[C@@H]1O`, the Potency result in assay [1], in [2], in assay [4], in assay [9], in assay [5] and in [6] was “inactive” throughout. Further, the Potency entry in assay [7] was “inactive”.
Consider `CN(C)c1ccc(C(=C2C=CC(=[N+](C)C)C=C2)c2ccc(N(C)C)cc2)cc1`, for which the Potency in assay [1] is 6.88 µM (active) and 7.76 µM (active) and 8.41 µM (active); in assay [2], 17.3 µM (active) and 17.4 µM (active) and 6.68 µM (active); in [4] it was 16.8 µM (active); in assay [9], 10.9 µM (active) and 19.5 µM (active) and 10.6 µM (active); in assay [6] it was 21.8 µM (active) and 27.5 µM (active) and 13.3 µM (active). The Potency entry in assay [5] and in [7] was “inactive” in each case.
As to `CC1(C)CCC[C@]2(C)[C@H]3CC(=O)O[C@]3(C)CC[C@@H]12`, the Potency result in assay [1], in assay [2], in assay [3], in [9], in [5] and in assay [6] was “inactive” in each case.
Take `CCCCCCC1CCCC(=O)O1` (centres undefined): the Potency entry in assay [1], in [2], in assay [3] and in assay [8] was “inactive” throughout.
As to `CC(C)CCCCCOC(=O)CCS`, the Potency result in assay [1], in assay [2], in [3], in assay [6], in assay [7] and in assay [8] was “inactive” each time.
Regarding `Cc1nc(-c2ccc(Cl)cc2)oc1COC(C)(C)C(=O)O`, the Potency result in assay [1], in assay [2], in assay [4], in [9], in assay [5] and in assay [6] was “inactive” throughout. The Potency entry in assay [7] and in assay [8] was “inactive” each time.
Regarding `COc1cccc2c1C(=O)c1c(O)c3c(c(O)c1C2=O)C[C@@](O)(C(C)=O)C[C@@H]3O[C@H]1C[C@H](N)[C@H](O)[C@H](C)O1`, the Potency was 24.7 µM (active) and 33.5 µM (active) in assay [1]; 43.9 µM (active) in [2]; 55.3 µM (active) and 2.4 nM (active) in [9].
Consider `CN(C)C(=O)COC(=O)Cc1ccc(OC(=O)c2ccc(N=C(N)N)cc2)cc1`, for which the Potency entry in assay [1], in [2], in [4], in assay [9], in assay [5] and in assay [6] was “inactive” throughout.
As to `Cc1ccc(C(C)C)cc2c(C)ccc1-2`, the Potency result in assay [1], in [2], in assay [4], in assay [9], in assay [5] and in [6] was “inactive” throughout. Further, the Potency entry in assay [7] and in assay [8] was “inactive” each time.
On to `O=C(O)[C@H](O)[C@@H](O)[C@H](O[C@@H]1O[C@H](CO)[C@H](O)[C@H](O)[C@H]1O)[C@H](O)CO`, for which the Potency entry in assay [1], in [2], in assay [3], in assay [6], in [7] and in [8] was “inactive” in each case.
In the case of `CCn1c2ccccc2c2cc([N+](=O)[O-])ccc21`, the Potency entry in [1], in assay [2], in [4] and in [9] was “inactive” throughout.
As to `O=C(O)c1cc(N=Nc2ccc([N+](=O)[O-])cc2)ccc1O`, the Potency result in assay [1], in [2], in [3] and in assay [6] was “inactive” throughout. The Potency in [9] was 30.3 µM (active).
As to `OCCN1CCN(CCCN2c3ccccc3Sc3ccc(C(F)(F)F)cc32)CC1`, the figures for the Potency in [1], in [2] and in assay [9] were 26.6 µM (active), 11.9 µM (active) and 29.8 µM (active), respectively. Besides, the Potency entry in [4] and in assay [5] was “inactive” throughout.
As to `COc1ccc2c(c1)c(CC(=O)OC/C=C(\C)CC/C=C(\C)CCC=C(C)C)c(C)n2C(=O)c1ccc(Cl)cc1`, the Potency result in assay [1], in [2], in assay [9], in assay [5], in [6] and in assay [8] was “inactive” each time.
As for `Nc1ccc(NCCO)c([N+](=O)[O-])c1`, the Potency result in assay [1], in assay [2], in assay [3], in [9] and in [6] was “inactive” each time.
With `CC(N=C(NC#N)Nc1ccncc1)C(C)(C)C` (centres undefined), the Potency result in assay [1], in assay [2], in [4] and in assay [5] was “inactive” in each case.
Turning to `O=c1[nH]c2ccccc2n1CCCN1CCN(C(c2ccccc2)c2ccccc2)CC1`, the Potency is 29.8 µM (active) in [1] and 26.6 µM (active) in assay [9]. The Potency entry in assay [2], in assay [3], in assay [6] and in assay [8] was “inactive” throughout.
Turning to `CCCCCCCCCCCCCC[N+](C)(C)Cc1ccccc1`, the Potency in assay [1] was 22.2 µM (active) and 21.1 µM (active); in assay [2], 22.2 µM (active) and 10.6 µM (active); in [9], 23.7 µM (active); in assay [6], 49.7 µM (active); in assay [8], 44.3 µM (active). Besides, the Potency result in assay [4], in [5] and in assay [7] was “inactive” each time.
Consider `CC(C)(c1cc(Br)c(OCC(Br)CBr)c(Br)c1)c1cc(Br)c(OCC(Br)CBr)c(Br)c1` (centres undefined), for which the Potency entry in [1], in assay [2], in [3], in assay [9], in assay [6] and in [7] was “inactive” each time. The Potency result in [8] is “inactive”.
For `NC(=O)c1cccc([N+](=O)[O-])c1`, the Potency result in [1], in assay [2], in [3], in assay [9] and in assay [6] was “inactive” throughout.
`CCCc1ccc(OCC(=O)N2CCN(C(=O)COc3ccc(CCC)cc3OC)CC2)c(OC)c1`: the Potency entry in assay [1], in assay [2], in assay [4], in assay [9], in assay [5] and in assay [6] was “inactive” each time. The Potency entry in assay [7] and in [8] was “inactive” in each case.
Take `CCC(CC)(CC(=O)Nc1cccc(/C=C/c2nc(C3CCC3)cs2)c1)C(=O)O`: the Potency result in [1], in [2], in [3], in assay [4], in assay [5] and in assay [6] was “inactive” throughout.
As to `CCCC1CCC(=O)CC1`, the Potency entry in assay [1], in assay [2] and in [9] was “inactive” in each case.
For the compound `Cc1ccc(N/N=c2\c(=O)cc/c(=N\Nc3ccc(S(=O)(=O)O)cc3)c2=O)c(C)c1`, the Potency result in [1], in assay [2], in [4], in [9], in assay [5] and in assay [6] was “inactive” each time.
As to `COc1ccc2cc1Oc1ccc(cc1)C[C@H]1c3c(cc4c(c3Oc3cc5c(cc3OC)CCN(C)[C@@H]5C2)OCO4)CCN1C`, the Potency is 29.8 µM (active) in assay [1], 13.3 µM (active) in assay [2], 18.8 µM (active) in assay [9] and 29.8 µM (active) in assay [6]. Further, in [5], the Potency result was “inactive”.
As for `O=c1oc2cc(O)ccc2c2oc3cc(O)ccc3c12`, the Potency result in assay [1], in [2] and in assay [6] was “inactive” each time.
Consider `CN(C)[C@@H](CCOc1cccc2ccccc12)c1ccccc1`, for which the Potency in assay [1] was 23.7 µM (active). In addition, the Potency entry in [3], in assay [4], in [5], in assay [6] and in assay [8] was “inactive” throughout.
Take `CC(C(=O)O)c1ccc2c(c1)[nH]c1ccc(Cl)cc12` (centres undefined): the Potency entry in assay [1], in assay [2], in assay [5], in assay [6] and in assay [8] was “inactive” each time.
For `NC(=S)NC(N)=S`, the Potency entry in [1], in assay [2], in assay [9], in assay [6], in assay [7] and in assay [8] was “inactive” each time.
`CC(=O)[C@H]1CC[C@H]2[C@@H]3CCC4=CC(=O)CC[C@]4(C)[C@H]3CC[C@]12C`: the Potency in [1] was 48.7 µM (active). Besides, in assay [6], the Potency result was “inactive”.
